Bioassay records as filed in PubChem.
Only some compounds are listed: those with a hit (about 11% of all), similar ones and a draw of the others.
HP1b binding inh: HTS for Inhibitors of HP1-beta Chromodomain Interactions with Methylated Histone Tails. AlphaScreen HP1-beta / biotin-H3K9me3 peptide binding. Potency, µM (doses to about 114 µM), for inactives: top-dose activity change, negative = inhibition, actives largely listed as inhibitors. 390,000 compounds, 0.56% hits; note: nearly all actives have a fitted effect of over 70% in size
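Compound inhibition of the preformed complex between 50 nM HP1-beta and 50 nM biotinylated H3K9me3 peptide was read by AlphaScreen. Buffer was PBS pH 7.4 with 0.01% Tween-20. Incubations ran 30 min at room temperature, with 10 ug/mL donor/acceptor beads.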
JMJD2A Tudor: qHTS Assay for Inhibitors of JMJD2A-Tudor Domain; AlphaScreen JMJD2A-Tudor / H3K4me3 peptide binding; Potency, µM (doses to about 114 µM), without a hit: at the highest dose activity change, negative = inhibition, most hits filed as inhibitors; 390,000 compounds, 4.4% hits; note: % is set by controls: 0 for no effect and ±100 for the full control effect; nearly all actives have a fitted effect of over 50% in size
L3MBTL1 inh: qHTS Assay for the Inhibitors of L3MBTL1; 230,000 compounds, 0.66% hits; AlphaScreen L3MBTL1–H3K9me1 peptide binding; AID 485360, 2010; Potency, µM (top dose mostly 57.1 µM), inactives show at the highest dose activity, negative = inhibition, most hits filed as inhibitors; note: % is set by controls: 0 for no effect and ±100 for the full control effect; nearly all actives have a fitted effect of over 60% in size
Target sequence (Q9Y468 whole entry, looked up): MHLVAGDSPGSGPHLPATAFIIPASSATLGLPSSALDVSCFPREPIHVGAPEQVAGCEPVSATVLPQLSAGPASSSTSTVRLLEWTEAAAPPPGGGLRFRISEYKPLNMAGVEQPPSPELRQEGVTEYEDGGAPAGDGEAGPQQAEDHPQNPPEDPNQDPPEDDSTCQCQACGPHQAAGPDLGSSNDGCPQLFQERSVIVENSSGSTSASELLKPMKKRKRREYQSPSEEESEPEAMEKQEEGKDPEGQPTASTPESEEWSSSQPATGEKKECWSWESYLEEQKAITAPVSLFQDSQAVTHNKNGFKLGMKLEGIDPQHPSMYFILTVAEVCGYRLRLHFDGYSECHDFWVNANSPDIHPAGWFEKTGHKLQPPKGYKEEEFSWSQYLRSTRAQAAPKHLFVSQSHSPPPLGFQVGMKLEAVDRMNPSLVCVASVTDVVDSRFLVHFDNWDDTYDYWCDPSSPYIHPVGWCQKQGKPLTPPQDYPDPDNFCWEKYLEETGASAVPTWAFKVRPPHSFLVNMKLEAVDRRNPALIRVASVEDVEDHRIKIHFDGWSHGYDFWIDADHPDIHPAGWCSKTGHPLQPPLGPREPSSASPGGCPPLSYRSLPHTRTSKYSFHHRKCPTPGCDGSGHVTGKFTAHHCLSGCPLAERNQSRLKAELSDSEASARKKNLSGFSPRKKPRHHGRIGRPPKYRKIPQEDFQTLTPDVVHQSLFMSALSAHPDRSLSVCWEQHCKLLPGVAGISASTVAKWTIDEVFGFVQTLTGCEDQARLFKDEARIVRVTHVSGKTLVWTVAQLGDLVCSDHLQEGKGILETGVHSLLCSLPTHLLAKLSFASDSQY
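AlphaScreen proximity signal between nickel-chelate acceptor and streptavidin donor beads (final 10 ug/mL) reports binding of 50 nM L3MBTL1 to 75 nM biotin-H3 K9me1 peptide; complex incubated with compounds 30 min at room temperature; cefsulodin titration as control.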
BAZ2B block: qHTS Assay for Inhibitors of BAZ2B; Bromodomain adjacent to zinc finger domain protein 2B (Homo sapiens), Q9UIF8; AlphaScreen BAZ2B-H3K14Ac peptide displacement; Potency, µM (titrated, usually from 114 µM), for inactives: at the highest dose activity change, negative = inhibition, actives largely listed as inhibitors; 360,000 compounds, 4.4% hits; note: % is set by controls: 0 for no effect and ±100 for the full control effect; nearly all actives have a fitted effect of over 60% in size
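AlphaScreen luminescence quantifies BAZ2B engagement of H3K14Ac peptide; the protein and biotinylated peptide are both at 50 nM final, buffer PBS pH 7.4 with 0.01% Tween-20, all steps at room temperature.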
G9a block: qHTS Assay for Inhibitors of Histone Lysine Methyltransferase G9a; Histone-lysine N-methyltransferase EHMT2 (Homo sapiens), Q96KQ7; G9a H3K9 monomethylation, AlphaScreen, 2 h; Potency, µM (doses to about 102 µM), for inactives: at the highest dose activity, negative = inhibition, usual class: inhibitors; 350,000 compounds, 8.8% hits; note: % is set by controls: 0 for no effect and ±100 for the full control effect; nearly all actives have a fitted effect of over 75% in size
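Compounds were preincubated with 20 nM G9a for 15 min, after which biotinylated H3K9 peptide (500 nM) and SAM (20 uM) started a 2 h room-temperature reaction. Monomethylated product was quantified by antibody-based AlphaScreen chemiluminescence.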
Starred values were filed as active, the others as inactive; [ ] = dose if it differs, or a comment. Calls come from the whole dose curve; as a rule, active = well fitted inhibition curve with a large enough effect; inconclusive = small, poorly fitted or top-dose-only effect; inactive = no such curve, though single readings can be large or run the other way. Potency is the fitted concentration of half-maximal effect.

`Cn1c(CNC(=O)CNC(=O)Cc2ccc(F)cc2)cc(=O)n(C)c1=O` gave HP1b binding inh 40.8%, JMJD2A Tudor -4.8%, BAZ2B block -19.8% and G9a block -6.0%.
Screening COc1ccc(-n2c(Cc3cccn3C)nnc2SCC(=O)Nc2ccc3c(c2)OCCO3)cc1 returned HP1b binding inh -19.4%, JMJD2A Tudor -32.4%, BAZ2B block inconclusive and G9a block 50.1µM*.
For COc1ccc(C2NC(=O)C(C#N)=C(S)N2c2ccc(C)cc2)cc1OC (stereo unspecified) the results were HP1b binding inh 11.3%, JMJD2A Tudor -20.9%, L3MBTL1 inh -0.3%, BAZ2B block -30.6% and G9a block 44.7µM*.
`CCn1c(SCC(=O)N/N=C/C=C/c2ccco2)nnc1-c1ccc(OC)cc1` gave HP1b binding inh 16.2%, JMJD2A Tudor -11.8%, L3MBTL1 inh inconclusive, BAZ2B block inconclusive and G9a block 35.5µM*.
Screening Cc1ccc(CN(Cc2ccccc2)C(=S)NCC(=O)NCc2cccnc2)o1 returned HP1b binding inh 1.4%, JMJD2A Tudor inconclusive, L3MBTL1 inh 13.4%, BAZ2B block -24.7% and G9a block 28.2µM*.
For O=C(Nc1cc(S(=O)(=O)N2CCOCC2)ccc1N1CCCCC1)c1ccc(Cl)cc1 the results were HP1b binding inh inconclusive, JMJD2A Tudor -35.7%, L3MBTL1 inh -7.2%, BAZ2B block -8.7% and G9a block inconclusive.
Screening COc1ccc(-n2c(SCC(=O)Nc3cccc(C)c3C)nc3c([nH]c4ccccc43)c2=O)cc1 returned HP1b binding inh 10.7%[57 µM], JMJD2A Tudor -7.1%, BAZ2B block -4.5% and G9a block 8.8%[59 µM].
Cc1ccc2c(c1)c1c(n2CC(O)CN2CCOCC2)CCCC1 (stereo unspecified) was read as L3MBTL1 inh inconclusive, BAZ2B block -35.0% and G9a block inconclusive.
Cc1ccc(-c2cn3c(n2)sc2cc(C(=O)N4CCCCC4)ccc23)cc1 was read as HP1b binding inh 43.9%, JMJD2A Tudor -14.8%, BAZ2B block inconclusive and G9a block -27.7%[59 µM].
`CCOc1ccc(OCCOCCOc2ccccc2Cl)cc1` gave HP1b binding inh 187.9%, JMJD2A Tudor 59.2%, L3MBTL1 inh 53.9%, BAZ2B block 74.8% and G9a block 20.2%[59 µM].
`OCCNCCOCCOc1ccccc1-c1ccccc1` gave HP1b binding inh inconclusive, JMJD2A Tudor 3.16µM*, L3MBTL1 inh -2.8%, BAZ2B block inconclusive and G9a block 8.91µM*.
`Cc1cc(C)c(OCCNCc2ccccc2)c(C)c1` gave HP1b binding inh -24.4%, JMJD2A Tudor 1.12µM*, L3MBTL1 inh -4.0%, BAZ2B block 50.1µM* and G9a block 7.08µM*.
Screening CC(OCc1ccccc1)C(NC(=O)OC(C)(C)C)C(=O)NC1COC2CC(n3ccc(=O)[nH]c3=O)OC12 (stereo unspecified) returned HP1b binding inh 14.7% and JMJD2A Tudor -4.8%.
`O=c1cc(-c2ccccc2Cl)oc2cc(O)cc(O)c12` gave HP1b binding inh 21.6%, JMJD2A Tudor -18.3%, L3MBTL1 inh -4.4%, BAZ2B block -23.4% and G9a block 44.7µM*.
Screening O=C(Nc1cccs1)Nc1c(F)c(F)c(F)c(F)c1F returned HP1b binding inh 4.6%, JMJD2A Tudor -31.1%, L3MBTL1 inh -0.9%, BAZ2B block inconclusive and G9a block 25.3%[59 µM].
Nc1ccccc1Sc1ccccc1[N+](=O)[O-] was read as HP1b binding inh -23.4%, JMJD2A Tudor inconclusive, L3MBTL1 inh -2.8%, BAZ2B block inconclusive and G9a block -46.9%[59 µM].
COc1ccc(OC)c(C2CC(=O)N(c3cccc(C)c3)C3=C2C(=O)OC3)c1 (stereo unspecified) was read as HP1b binding inh 6.6%, JMJD2A Tudor -24.6%, BAZ2B block inconclusive and G9a block 6.5%[59 µM].
For O=c1c2ccccc2c(C=NC2CCN(Cc3ccccc3)CC2)c(O)n1Cc1ccc2c(c1)OCO2 the results were L3MBTL1 inh -7.0%, BAZ2B block 8.91µM* and G9a block 8.91µM*.
CCCCC(=O)NC(=S)Nc1cccc(NC(=O)CC)c1 was read as HP1b binding inh 16.0%, JMJD2A Tudor -20.9%, L3MBTL1 inh 6.3%, BAZ2B block 3.3% and G9a block 41.3%[0.0925 µM].
For Cc1c(NC(=O)Nc2ccc(Br)cc2F)sc2nc3n(c(=O)c12)CCC(C)CC3 (stereo unspecified) the results were HP1b binding inh 36.5%, JMJD2A Tudor 0.0%, BAZ2B block 2.1% and G9a block -0.2%[59 µM].
O=[N+]([O-])c1cccnc1N1CCC(c2cc(-c3ccc(Cl)cc3)n[nH]2)CC1 was read as HP1b binding inh inconclusive, JMJD2A Tudor 25.1µM*, BAZ2B block 50.1µM* and G9a block 8.91µM*.
COc1ccc(Cn2nnnc2C(c2cccnc2)N2CCN(c3ccc(O)cc3)CC2)cc1 (stereo unspecified) was read as HP1b binding inh inconclusive, JMJD2A Tudor inconclusive, L3MBTL1 inh -7.7%, BAZ2B block -1.1% and G9a block inconclusive.
`O=C(Nc1cccc2ccccc12)N1CC=C(c2ccccc2)CC1` gave HP1b binding inh 16.1%, JMJD2A Tudor -16.5%, BAZ2B block 1.0% and G9a block 44.7µM*.
COCCNC(=O)c1ccc(C)c(S(=O)(=O)Nc2ccc(C)cc2)c1 was read as HP1b binding inh 23.9%, JMJD2A Tudor -4.0%, BAZ2B block 7.8% and G9a block 79.4µM*.
`O=[N+]([O-])c1ccc(S(=O)(=O)CC(CN2CCCCC2)N2CCCCC2)cc1` (stereo unspecified) gave HP1b binding inh 12.1%, JMJD2A Tudor -18.5%, L3MBTL1 inh -1.0%, BAZ2B block -21.6% and G9a block 35.5µM*.
`COc1cc(/C=N/NC(=O)CCOc2ccccc2C)cc(Br)c1O` gave HP1b binding inh -0.8%, JMJD2A Tudor 0.0%[11.4 µM], BAZ2B block -16.0% and G9a block 50.1µM*.
`Cc1cc(N2CCCCC2)nc2ccc(NC(=O)c3ccc(Br)o3)cc12` gave HP1b binding inh inconclusive, JMJD2A Tudor inconclusive, BAZ2B block inconclusive and G9a block 50.1µM*.
